Calls of active or inactive are those of the source. The calls were made as follows: active = hit-call score of the fitted dose curve at least 0.9, where 1 is the maximum; inactive = score below 0.9.
assay: ATG_Sox_CIS: Attagene CIS-FACTORIAL HepG2 Assay for human SRY-box transcription factor (SOX) (AID 2282960); conditions: HepG2 Attagene cis-factorial SOX reporter, mRNA; actives raise or lower the signal
Description: ATG_CIS is a cell-based, multiplexed-readout assay that uses HepG2, a human liver cell line, with measurements taken at 24 hours after chemical dosing in a 24-well plate.ATG_Sox_CIS is one of 52 assay component(s) measured or calculated from the ATG_CIS assay. It is designed to make measurements of mRNA induction, a form of inducible reporter, as detected with fluorescence intensity signals by Reverse transcription polymerase chain reaction (RT-PCR) and Capillary electrophoresis technology.Data from the assay component ATG_Sox_CIS was analyzed into 1 assay endpoint. This assay endpoint, ATG_Sox_CIS, was analyzed with bidirectional fitting relative to DMSO as the negative control and baseline of activity. Using a type of inducible reporter, measures of mRNA for gain or loss-of-signal activity can be used to understand the reporter gene at the transcription factor-level as they relate to the gene SOX1. Furthermore, this assay endpoint can be referred to as a primary readout, because this assay has produced multiple assay endpoints where this one serves a reporter gene function. To generalize the intended target to other relatable targets, this assay endpoint is annotated to the dna binding intended target family, where the subfamily is HMG box protein.
Human liver HepG2 cells are transiently transfected with multiple reporter transcription units (MRTUs) in 6-well plates using FuGene 6 reagent (Roche; 3 ml FuGene/1 mg DNA). The MRTU constructs are regulated by a cis-regulating element (promoter). […] A major difference between the CIS and TRANS system is that in CIS activities of endogenous TFs are measured, whereas the TRANS assay evaluates changes in activities of exogenous, chimeric NR-Gal4 proteins. […] At the end of 24 hour incubation, total RNA was isolated using TriZol reagent (Invitrogen). The isolated RNA is then reverse-transcribed using oligo(dT) primer and Mo-MLV reverse transcriptase (Invitrogen) with DNAse I (Ambion) treatment for 30 min. The one-tenth of the produced cDNA was amplified by PCR using Taq DNA polymerase (Invitrogen) and two reporter sequence-specific primers. The PCR products were fluorescently labeled by primer extension with 6-arboxyfluorescein (6-FAM) 5'-labeled reporter sequence-specific primer (2 min at 95 C, 20 s at 68 C and 10 min at 72 C) and these products were digested with 5U of HpaI (New England Biolabs) for 2h at 37 C. The fragments were purified using Qiaquick PCR columns (Qiagen), analyzed on an ABI 3130xL genetic analyzer (Applied Biosystems) with peak positions identified by using a set of X-rhodamine (ROX)-labeled MapMarker1000 molecular weight standards (BioVentures). The raw capillary electrophoresis data was processed using Attagraph software (Attagene).

Row | Compound | AC50 | outcome
1 | CC(O)C#CC(C)O (stereo not given) | 77.1 µM (active) | 
2 | OCC1CCCO1 (stereo not given) |  | inactive
3 | N#CCCOCCC#N |  | inactive
4 | O=C(Cl)c1ccc(Cl)cc1Cl |  | inactive
5 | NCC(F)(F)C(F)(F)C(F)(F)C(F)(F)C(F)(F)C(F)(F)F |  | inactive
6 | Cc1cc(C)c(O)c(C(C)(C)C)c1 |  | inactive
7 | O=S(=O)(Cl)C(F)(F)C(F)(F)C(F)(F)C(F)(F)C(F)(F)C(F)(F)C(F)(F)C(F)(F)F |  | inactive
8 | NCC(F)(F)C(F)(F)C(F)(F)C(F)(F)C(F)(F)C(F)(F)C(F)(F)C(F)(F)F |  | inactive
9 | Brc1nc2ccccc2s1 |  | inactive
10 | O=C1OC(=O)c2ccc3c4c(ccc1c24)C(=O)OC3=O |  | inactive
11 | COC(=O)c1ccc(C=O)cc1 |  | inactive
12 | Brc1ccccn1 |  | inactive
13 | FC(F)(F)C(F)(F)C(F)(F)C(F)(F)C(F)(F)C(F)(F)C(F)(F)CCI |  | inactive
14 | CCCCCCCC/C=C\CCCCCCCC(=O)N(C)CC(=O)O |  | inactive
15 | Oc1ccc2c(c1)CCC2 |  | inactive
16 | Cc1ccc(O)c(-n2nc3ccccc3n2)c1 |  | inactive
17 | OCCCC(F)(F)C(F)(F)C(F)(F)C(F)(F)C(F)(F)C(F)(F)C(F)(F)C(F)(F)F |  | inactive
18 | CC(C)=CCCC(C)O (stereo not given) |  | inactive
19 | C#CC(O)CCC (stereo not given) |  | inactive
20 | O=S(=O)(O)c1ccc(Cl)cc1 |  | inactive

Row | Compound | AC50 | outcome
21 | O=C(O)C(F)(F)C(F)(F)C(F)(F)C(F)(F)C(F)(F)C(F)(F)C(F)F |  | inactive
22 | O=S(=O)(OCC(F)(F)F)C(F)(F)C(F)(F)C(F)(F)C(F)(F)F |  | inactive
23 | O=C1C=CC(=O)N1c1ccc(Cc2ccc(N3C(=O)C=CC3=O)cc2)cc1 |  | inactive
24 | CCOC(=O)C1CC(=O)C(=C(O)C2CC2)C(=O)C1 (stereo not given) |  | inactive
25 | C[Si](Cl)(Cl)CCC(F)(F)C(F)(F)C(F)(F)C(F)(F)C(F)(F)C(F)(F)F |  | inactive
26 | CCOCOCC |  | inactive
27 | CCN=c1cc2oc3cc(NCC)c(C)cc3c(-c3ccccc3C(=O)OCC)c-2cc1C | 15.9 µM (active) | 
28 | Cc1ccc(S(=O)(=O)C(I)I)cc1 |  | inactive
29 | O=S(=O)(O)CCC(F)(F)C(F)(F)C(F)(F)C(F)(F)F |  | inactive
30 | O=C(c1ccccc1)c1ccc(Cl)cc1 |  | inactive
31 | CNS(=O)(=O)C(F)(F)C(F)(F)C(F)(F)C(F)(F)C(F)(F)C(F)(F)C(F)(F)C(F)(F)F |  | inactive
32 | CCn1c2ccccc2c2ccccc21 |  | inactive
33 | CCCCCC/C=C/CCCCCCCC(=O)O |  | inactive
34 | CCC(Cc1c(I)cc(I)c(N)c1I)C(=O)O (stereo not given) | 137 µM (active) | 
35 | CCCCCCCCCCCCCC[P+](CCCC)(CCCC)CCCC |  | inactive
36 | O=C(O)C(F)(F)C(F)(F)C(F)(F)OC(F)(F)F |  | inactive
37 | COCCC(=O)OC |  | inactive
38 | FC(F)(F)C(F)(F)C(F)(F)C(F)(F)C(F)(F)C(F)(F)CC[Si](Cl)(Cl)Cl |  | inactive
39 | CCN(CC)c1ccc2c(c1)Oc1cc(N(CC)CC)ccc1C21OC(=O)c2ccccc21 |  | inactive
40 | NC(O)(C(F)(F)F)C(F)(F)F |  | inactive
